In the supplement of paper PMC4466140:

What follows are binders tested against AgAbp1 (assay: SPOT peptide array binding signal intensity (averaged, normalized) (arbitrary units (background-subtracted, floor 0; scale differs between SH3 domains)); higher = stronger binding of the SH3 domain to the peptide).
In short: (§1)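 Binding signal refers to normalized, background-subtracted spot intensity averaged over replicates, expressed in arbitrary units that differ between domains. GST-fused SH3 domains from four yeast species were incubated at 10 μg/ml overnight at 4°C on cellulose membranes of synthetic 15-mer peptides with cysteines replaced by serines. Bound protein was detected with anti-GST antibody, an HRP anti-mouse secondary and luminol, and quantified with Genespotter.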

Binder | SPOT peptide array binding signal intensity
QPPLPSSAPPIPTSH | ≤ 0

The binders below were run against AgBbc1 in the same assay as above.
In short: as §1

Binder | SPOT peptide array binding signal intensity
QPPLPSSAPPIPTSH | ≤ 0

What follows are binders tested against AgBem1-D1 in the same assay as above.
In short: as §1

Binder | SPOT peptide array binding signal intensity
QPPLPSSAPPIPTSH | ≤ 0

The binders below were run against AgBzz1-D1 in the same assay as above.
In short: as §1

Binder | SPOT peptide array binding signal intensity
QPPLPSSAPPIPTSH | 35

Each binder was assayed against AgBzz1-D2 in the same assay as above.
In short: as §1

Binder | SPOT peptide array binding signal intensity
QPPLPSSAPPIPTSH | ≤ 0

What follows are binders tested against AgCyk3 in the same assay as above.
In short: as §1

Binder | SPOT peptide array binding signal intensity
QPPLPSSAPPIPTSH | ≤ 0

The binders below were run against AgFus1 in the same assay as above.
In short: as §1

Binder | SPOT peptide array binding signal intensity
QPPLPSSAPPIPTSH | ≤ 0

The binders below were run against AgHof1 in the same assay as above.
In short: as §1

Binder | SPOT peptide array binding signal intensity
QPPLPSSAPPIPTSH | ≤ 0

The binders below were run against AgHse1 in the same assay as above.
In short: as §1

Binder | SPOT peptide array binding signal intensity
QPPLPSSAPPIPTSH | ≤ 0

What follows are binders tested against AgLsb1 in the same assay as above.
In short: as §1

Binder | SPOT peptide array binding signal intensity
QPPLPSSAPPIPTSH | ≤ 0

The binders below were run against AgLsb4 in the same assay as above.
In short: as §1

Binder | SPOT peptide array binding signal intensity
QPPLPSSAPPIPTSH | ≤ 0

Each binder was assayed against AgMyo5 in the same assay as above.
In short: as §1

Binder | SPOT peptide array binding signal intensity
QPPLPSSAPPIPTSH | 1730

These binders were tested against AgNbp2 in the same assay as above.
In short: as §1

Binder | SPOT peptide array binding signal intensity
QPPLPSSAPPIPTSH | ≤ 0

These binders were tested against AgRvs167 in the same assay as above.
In short: as §1

Binder | SPOT peptide array binding signal intensity
QPPLPSSAPPIPTSH | ≤ 0

What follows are binders tested against AgSho1 in the same assay as above.
In short: as §1

Binder | SPOT peptide array binding signal intensity
QPPLPSSAPPIPTSH | ≤ 0

Each binder was assayed against AgSla1-D1-D2 in the same assay as above.
In short: as §1

Binder | SPOT peptide array binding signal intensity
QPPLPSSAPPIPTSH | ≤ 0

What follows are binders tested against AgSla1-D3 in the same assay as above.
In short: as §1

Binder | SPOT peptide array binding signal intensity
QPPLPSSAPPIPTSH | ≤ 0

Each binder was assayed against CaAbp1-D1 in the same assay as above.
In short: as §1

Binder | SPOT peptide array binding signal intensity
QPPLPSSAPPIPTSH | ≤ 0

Each binder was assayed against CaAbp1-D2 in the same assay as above.
In short: as §1

Binder | SPOT peptide array binding signal intensity
QPPLPSSAPPIPTSH | ≤ 0

What follows are binders tested against CaBbc1 in the same assay as above.
In short: as §1

Binder | SPOT peptide array binding signal intensity
QPPLPSSAPPIPTSH | ≤ 0

Each binder was assayed against CaBem1-D1 in the same assay as above.
In short: as §1

Binder | SPOT peptide array binding signal intensity
QPPLPSSAPPIPTSH | 8.5

Each binder was assayed against CaBzz1-D1 in the same assay as above.
In short: as §1

Binder | SPOT peptide array binding signal intensity
QPPLPSSAPPIPTSH | ≤ 0

What follows are binders tested against CaBzz1-D2 in the same assay as above.
In short: as §1

Binder | SPOT peptide array binding signal intensity
QPPLPSSAPPIPTSH | 2.5

These binders were tested against CaCyk3 in the same assay as above.
In short: as §1

Binder | SPOT peptide array binding signal intensity
QPPLPSSAPPIPTSH | ≤ 0

What follows are binders tested against CaFus1 in the same assay as above.
In short: as §1

Binder | SPOT peptide array binding signal intensity
QPPLPSSAPPIPTSH | ≤ 0

Each binder was assayed against CaHof1 in the same assay as above.
In short: as §1

Binder | SPOT peptide array binding signal intensity
QPPLPSSAPPIPTSH | ≤ 0

The binders below were run against CaHse1 in the same assay as above.
In short: as §1

Binder | SPOT peptide array binding signal intensity
QPPLPSSAPPIPTSH | ≤ 0

Each binder was assayed against CaLsb1 in the same assay as above.
In short: as §1

Binder | SPOT peptide array binding signal intensity
QPPLPSSAPPIPTSH | ≤ 0

Each binder was assayed against CaLsb4 in the same assay as above.
In short: as §1

Binder | SPOT peptide array binding signal intensity
QPPLPSSAPPIPTSH | ≤ 0

These binders were tested against CaMyo5 in the same assay as above.
In short: as §1

Binder | SPOT peptide array binding signal intensity
QPPLPSSAPPIPTSH | 510

Each binder was assayed against CaNbp2 in the same assay as above.
In short: as §1

Binder | SPOT peptide array binding signal intensity
QPPLPSSAPPIPTSH | ≤ 0

These binders were tested against CaRvs167 in the same assay as above.
In short: as §1

Binder | SPOT peptide array binding signal intensity
QPPLPSSAPPIPTSH | ≤ 0

What follows are binders tested against CaRvs167-3 in the same assay as above.
In short: as §1

Binder | SPOT peptide array binding signal intensity
QPPLPSSAPPIPTSH | 0.5

Each binder was assayed against CaSho1 in the same assay as above.
In short: as §1

Binder | SPOT peptide array binding signal intensity
QPPLPSSAPPIPTSH | ≤ 0

Each binder was assayed against CaSla1-D1-D2 in the same assay as above.
In short: as §1

Binder | SPOT peptide array binding signal intensity
QPPLPSSAPPIPTSH | ≤ 0

Each binder was assayed against CaSla1-D3 in the same assay as above.
In short: as §1

Binder | SPOT peptide array binding signal intensity
QPPLPSSAPPIPTSH | ≤ 0

What follows are binders tested against ScAbp1 in the same assay as above.
In short: as §1

Binder | SPOT peptide array binding signal intensity
QPPLPSSAPPIPTSH | ≤ 0

Each binder was assayed against ScBbc1 in the same assay as above.
In short: as §1

Binder | SPOT peptide array binding signal intensity
QPPLPSSAPPIPTSH | ≤ 0

What follows are binders tested against ScBem1-D1 in the same assay as above.
In short: as §1

Binder | SPOT peptide array binding signal intensity
QPPLPSSAPPIPTSH | ≤ 0

Each binder was assayed against ScBzz1-D1 in the same assay as above.
In short: as §1

Binder | SPOT peptide array binding signal intensity
QPPLPSSAPPIPTSH | ≤ 0

Each binder was assayed against ScBzz1-D2 in the same assay as above.
In short: as §1

Binder | SPOT peptide array binding signal intensity
QPPLPSSAPPIPTSH | ≤ 0

Each binder was assayed against ScCyk3 in the same assay as above.
In short: as §1

Binder | SPOT peptide array binding signal intensity
QPPLPSSAPPIPTSH | ≤ 0

These binders were tested against ScFus1 in the same assay as above.
In short: as §1

Binder | SPOT peptide array binding signal intensity
QPPLPSSAPPIPTSH | ≤ 0

The binders below were run against ScHof1 in the same assay as above.
In short: as §1

Binder | SPOT peptide array binding signal intensity
QPPLPSSAPPIPTSH | ≤ 0

Each binder was assayed against ScHse1 in the same assay as above.
In short: as §1

Binder | SPOT peptide array binding signal intensity
QPPLPSSAPPIPTSH | ≤ 0

Each binder was assayed against ScLsb1 in the same assay as above.
In short: as §1

Binder | SPOT peptide array binding signal intensity
QPPLPSSAPPIPTSH | ≤ 0

What follows are binders tested against ScLsb2 in the same assay as above.
In short: as §1

Binder | SPOT peptide array binding signal intensity
QPPLPSSAPPIPTSH | ≤ 0

The binders below were run against ScLsb3 in the same assay as above.
In short: as §1

Binder | SPOT peptide array binding signal intensity
QPPLPSSAPPIPTSH | ≤ 0

The binders below were run against ScLsb4 in the same assay as above.
In short: as §1

Binder | SPOT peptide array binding signal intensity
QPPLPSSAPPIPTSH | ≤ 0

The binders below were run against ScMyo3 in the same assay as above.
In short: as §1

Binder | SPOT peptide array binding signal intensity
QPPLPSSAPPIPTSH | 2510

Each binder was assayed against ScMyo5 in the same assay as above.
In short: as §1

Binder | SPOT peptide array binding signal intensity
QPPLPSSAPPIPTSH | 1600

What follows are binders tested against ScNbp2 in the same assay as above.
In short: as §1

Binder | SPOT peptide array binding signal intensity
QPPLPSSAPPIPTSH | ≤ 0

Each binder was assayed against ScPex13 in the same assay as above.
In short: as §1

Binder | SPOT peptide array binding signal intensity
QPPLPSSAPPIPTSH | ≤ 0

These binders were tested against ScRvs167 in the same assay as above.
In short: as §1

Binder | SPOT peptide array binding signal intensity
QPPLPSSAPPIPTSH | ≤ 0

Each binder was assayed against ScSho1 in the same assay as above.
In short: as §1

Binder | SPOT peptide array binding signal intensity
QPPLPSSAPPIPTSH | ≤ 0

The binders below were run against ScSla1-D1-D2 in the same assay as above.
In short: as §1

Binder | SPOT peptide array binding signal intensity
QPPLPSSAPPIPTSH | ≤ 0

These binders were tested against ScSla1-D3 in the same assay as above.
In short: as §1

Binder | SPOT peptide array binding signal intensity
QPPLPSSAPPIPTSH | ≤ 0

Each binder was assayed against SpAbp1-D1 in the same assay as above.
In short: as §1

Binder | SPOT peptide array binding signal intensity
QPPLPSSAPPIPTSH | 2.5

These binders were tested against SpBbc1 in the same assay as above.
In short: as §1

Binder | SPOT peptide array binding signal intensity
QPPLPSSAPPIPTSH | 4.25

Each binder was assayed against SpBzz1-D1 in the same assay as above.
In short: as §1

Binder | SPOT peptide array binding signal intensity
QPPLPSSAPPIPTSH | ≤ 0

Each binder was assayed against SpBzz1-D2 in the same assay as above.
In short: as §1

Binder | SPOT peptide array binding signal intensity
QPPLPSSAPPIPTSH | ≤ 0

The binders below were run against SpCyk3 in the same assay as above.
In short: as §1

Binder | SPOT peptide array binding signal intensity
QPPLPSSAPPIPTSH | ≤ 0

The binders below were run against SpHof1 in the same assay as above.
In short: as §1

Binder | SPOT peptide array binding signal intensity
QPPLPSSAPPIPTSH | ≤ 0

What follows are binders tested against SpHof1-2 in the same assay as above.
In short: as §1

Binder | SPOT peptide array binding signal intensity
QPPLPSSAPPIPTSH | ≤ 0

Each binder was assayed against SpHof1-3 in the same assay as above.
In short: as §1

Binder | SPOT peptide array binding signal intensity
QPPLPSSAPPIPTSH | ≤ 0

Each binder was assayed against SpHse1 in the same assay as above.
In short: as §1

Binder | SPOT peptide array binding signal intensity
QPPLPSSAPPIPTSH | 17.5

The binders below were run against SpLsb1 in the same assay as above.
In short: as §1

Binder | SPOT peptide array binding signal intensity
QPPLPSSAPPIPTSH | ≤ 0

Each binder was assayed against SpLsb4 in the same assay as above.
In short: as §1

Binder | SPOT peptide array binding signal intensity
QPPLPSSAPPIPTSH | ≤ 0

These binders were tested against SpMyo1 in the same assay as above.
In short: as §1

Binder | SPOT peptide array binding signal intensity
QPPLPSSAPPIPTSH | 1080

The binders below were run against SpNbp2 in the same assay as above.
In short: as §1

Binder | SPOT peptide array binding signal intensity
QPPLPSSAPPIPTSH | ≤ 0

These binders were tested against SpPex13 in the same assay as above.
In short: as §1

Binder | SPOT peptide array binding signal intensity
QPPLPSSAPPIPTSH | 1

Each binder was assayed against SpRvs167 in the same assay as above.
In short: as §1

Binder | SPOT peptide array binding signal intensity
QPPLPSSAPPIPTSH | ≤ 0

The binders below were run against SpSla1-D1-D2 in the same assay as above.
In short: as §1

Binder | SPOT peptide array binding signal intensity
QPPLPSSAPPIPTSH | ≤ 0

Each binder was assayed against SpSla1-D3 in the same assay as above.
In short: as §1

Binder | SPOT peptide array binding signal intensity
QPPLPSSAPPIPTSH | 3.5
